From PubChem BioAssay AID1650 (Southern Research Specialized Biocontainment Screening …, 2009)
Potency and affinity values are given separately. The source made the active and inactive calls. The rule behind the calls is not given here.

Assay: host cell cytotoxicity of antiviral hits, dose response, cytotoxicity control for West Nile virus antiviral project, secondary assay (AID 1650)
Details: Mammalian host cell viability, cytotoxicity counter-screen; series mostly up to 10 µM; viability: at the top concentration

| SMILES | viability |
| --- | --- |
| Cc1ccc(-n2c(O)c(C=Nc3ccc4c(c3)OCO4)c3ccccc3c2=O)cc1C | 79.1% [at 20 µM] (inactive) |
| COC1(OC)C=CC(=O)C=C1NC(=O)c1ccccc1OC(C)=O | 71.4% (inactive) |
| CCN(CC)S(=O)(=O)c1ccc(OC)c(NC(=O)c2cccc([N+](=O)[O-])c2C)c1 | 83% [at 20 µM] (inactive) |
| Cc1onc(-c2cccc(Cl)c2Cl)c1C(=O)O/N=C(\N)c1ccc([N+](=O)[O-])o1 | 80.5% (inactive) |
| CCCCN(C)CCNC(=S)Nc1ccc2nc(N3CCN(CC)CC3)cc(C)c2c1 | 83.8% (inactive) |
| CCCCN(CC)CCCNC(=S)Nc1ccc2nc(N3CCN(CC)CC3)cc(C)c2c1 | 80% (inactive) |
| COc1ccc2[nH]c3nc(SCc4nnc(-c5ccc(C)cc5)o4)nnc3c2c1 | 80.5% (inactive) |
| Cc1ccc(S(=O)(=O)N2CCCC2C(=O)Oc2ccccc2)cc1 (stereo unspecified) | 86.8% (inactive) |
| COc1ccc(C2c3ccc4ccccc4c3Oc3ncn(CCO)c(=N)c32)cc1 (stereo unspecified) | 79.2% (inactive) |
| CC(C)n1cc(CN2CCCC(C(=O)Nc3cccc(-c4cc5ccccc5[nH]4)c3)C2)cn1 (stereo unspecified) | 85.8% (inactive) |
| Cc1ccccc1C(=O)c1cccn1CC(=O)NCCN1CCN(c2cccc(C)c2C)CC1 | 70.8% [at 20 µM] (inactive) |
| CCN1CCN(CCCNC(=O)c2ccc3c(Cl)c4c(nc3c2)CCCC4)CC1 | 86.8% (inactive) |
| CCCc1nc([N+](=O)[O-])c(S(=O)(=O)c2ccccc2)n1CC(C)C | 92.9% [at 20 µM] (inactive) |
| Cc1ccc2[nH]c(=O)c(CN(CCCN(C)C)C(=O)Nc3ccc(Cl)cc3)cc2c1 | 74.7% (inactive) |
| O=C(CCN1C(=O)/C(=C\c2ccccc2Cl)SC1=S)N1CCN(c2ccccc2)CC1 | 76.2% [at 20 µM] (inactive) |
| CCOC(=O)c1cc(-c2ccc(OC)cc2F)nc2c1c(C)nn2CCC#N | 71.9% (inactive) |
